High-throughput results deposited in PubChem by several laboratories.
Cav3 T inh = blocks human Cav3.2 T-type calcium channel | O95180 | Cav3.2-expressing cells, Fluo-4 calcium fluorescence FDSS; hits give low values | B-score at 10 µM | 100,000 tested, 4% active;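 active = single-dose well whose peak fluorescence ratio is a statistical outlier from its plate by either plate-standardised score or position-corrected B-score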
PostGolgi yeast = growth inhibition of a yeast mutant, post-Golgi transport screen; inhibition, % at 10 µM; post-Golgi transport phenotypic cell assay; 98,000 tested, 0.9% active;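 note: yeast cells grown in 1536-well plates; yeast grown about 18 h at 30C before absorbance read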
PLAP activator = activates human placental alkaline phosphatase; purified PLAP enzyme, luminescent substrate read-out; hits give high values; activation fold at 20 µM; P05187; 96,000 tested, 1.2% active; in the data active = activation fold above about 2
Target sequence (P05187 whole entry, looked up): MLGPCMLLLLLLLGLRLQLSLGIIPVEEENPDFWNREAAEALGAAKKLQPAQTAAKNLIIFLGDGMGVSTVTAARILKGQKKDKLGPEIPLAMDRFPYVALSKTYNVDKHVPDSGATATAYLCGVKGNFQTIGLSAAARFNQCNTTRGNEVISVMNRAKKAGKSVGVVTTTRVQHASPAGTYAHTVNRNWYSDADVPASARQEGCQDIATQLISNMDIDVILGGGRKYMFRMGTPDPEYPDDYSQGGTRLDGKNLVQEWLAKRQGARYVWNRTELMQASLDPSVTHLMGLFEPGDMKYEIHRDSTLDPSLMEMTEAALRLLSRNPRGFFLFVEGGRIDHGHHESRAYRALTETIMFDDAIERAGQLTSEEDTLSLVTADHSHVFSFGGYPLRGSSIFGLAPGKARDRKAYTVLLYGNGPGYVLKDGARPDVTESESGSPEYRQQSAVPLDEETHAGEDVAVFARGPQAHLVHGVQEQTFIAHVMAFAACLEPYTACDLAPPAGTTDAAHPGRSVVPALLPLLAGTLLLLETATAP
PostGolgi ctrl = growth of the yeast control strain, post-Golgi counter-screen; inhibition, % at 10 µM; efflux-deficient yeast background strain, growth absorbance A615, 16 h; AID 738; 98,000 tested, 5% active
hDAT+cocaine = modulates human dopamine transporter uptake under cocaine; B-score at 10 µM; AID 449768; LLC-PK1 hDAT cells, [14C]-dopamine uptake with cocaine IC80; actives deviate in either direction; 110,000 tested, 1.3% active; Q01959;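 active = Z score or B-score, a plate-position-corrected score, falls beyond the plate's 99.7% confidence bounds, in either direction; inactive = both scores lie inside the 99.7% bounds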;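 note: scored against the spread of the other compound wells on the same plate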
Numbers without * were called inactive; . = not tested or not shown. Sampled rows, rich in hits. Any-hit rate of the full collection: about 9.6%. Cut-off read from the data, not from the text of the source, unless noted: active = inhibition above about 30%; inactive = the rest.

SMILES	Cav3 T inh	PostGolgi yeast	PLAP activator	PostGolgi ctrl	hDAT+cocaine
CCOc1cc(N2CCOCC2)c(OCC)cc1NC1=NCCCCC1	-0.626	-7.3	0.9	20.4	0.982
COC(=O)c1nc2n(n1)C(c1ccc(OC)c(OC)c1OC)C1=C(CCCC1=O)N2 (stereo not given)	0.637	-6.5	1.4	-7.8	0.0406
Cc1ccccc1OCC(=O)N1N=C(C(F)(F)F)CC1(O)C(C)(C)C (stereo not given)	-8.24*	.	.	.	0.652
COC(=O)c1ccc(/C=N/OCC(=O)NC2CCCC(C)C2C)cc1 (stereo not given)	-1.8	11.1	0.8	40.4*	-0.54
CCCOc1cc(N(CC)CC)ccc1/C=C(/C#N)c1nc2ccc(C)cc2[nH]1	-5*	-3.3	0.8	17.5	-0.417
N#Cc1nc(COc2ccc(Cl)cc2)oc1N1CCCCCC1	-5.02*	-2.4	0.9	45.4*	1.91
CC(O)(CS(=O)(=O)Cc1ccccc1)C(=O)Nc1cccc(C(F)(F)F)c1 (stereo not given)	-2.59	0.0	0.9	2.7	-2.81*
CCOC(=O)c1c(C)c(C(=O)NCc2cccs2)c(C)n1CC	-0.0622	4.7	1.1	14.6	2.85*
Cc1ccc(N(CC(=O)N2CC(=O)Nc3ccccc32)S(=O)(=O)c2ccc3c(c2)OCCO3)cc1	-1.72	2.1	.	7.5	0.139
CC(n1cnnn1)C12CC3CC(CC(C3)C1)C2 (stereo not given)	-0.579	-9.8	1	-1.6	-0.248
O=C(Oc1cccc([N+](=O)[O-])c1)c1cc(-c2ccccc2)nc2ccccc12	0.419	-4.6	0.9	0.3	0.121
Cn1c(=O)c(C(=O)CN2CCCc3ccccc32)c(N)n(Cc2ccccc2)c1=O	-4.14*	-1.1	1.8	20.0	-0.375
Cc1ccc(C)c(-c2nn(-c3cc(N4CCN(CCO)CC4)ccc3[N+](=O)[O-])c(=O)c3ccccc23)c1	1.05	-1.8	1.2	48.0*	0.65
Cn1nc(C(F)(F)F)c(/C=N/OC(=O)c2ccccc2Cl)c1SCc1ccccc1Cl	-6.56*	-3.9	0.8	7.1	0.0177
CCCCCCn1c(CN2CCN(C(=O)OCC)CC2)nc2c1c(=O)n(C)c(=O)n2C	-0.604	.	.	.	1.2
CC1CCN(C(=O)c2ccc3c(c2NCCO)C(=O)c2ccccc2C3=O)CC1	1.96	-2.2	1.2	17.1	1.66
COc1cccc(/C=N/NC(=O)c2[nH]c(C)c(C(=O)N/N=C/c3cccc(OC)c3O)c2C)c1O	-0.136	-11.7	2.5*	-4.7	0.374
CC(SC1CCCC1)C(=O)NC(C)(C#N)C(C)C (stereo not given)	-0.673	19.0	1	31.5*	-0.0261
CCCCN(Cc1ccccc1)C(=O)C1CCN(S(=O)(=O)c2c(C)noc2C)CC1	1.93	20.6	1.2	-4.0	-0.172
CCc1ccccc1N(CC)C(=O)CCc1nc(-c2ccc(C)cc2)no1	-2.79	-6.8	1.9	23.2	1.06
Cc1[nH]c(=O)[nH]c(=O)c1CSc1nnc(CCCCCNC(=O)OC(C)(C)C)o1	0.293	-5.3	1	5.6	-0.0603
CSCCC(NC(=O)c1ccccc1)C(=O)OCC(=O)Nc1ccc(C)c(Cl)c1 (stereo not given)	-2.95	-2.1	1.4	31.3*	0.0205
CCOC(=O)c1c(C)n(C)c2ccc(OC(C)C(=O)OC)cc12 (stereo not given)	-0.861	-3.9	0.9	31.8*	-0.106
O=C(c1cc2sccc2n1Cc1ccccc1)N1CCCc2ccccc21	-6.85*	-11.5	1.3	12.6	0.375
COc1ccc(-c2oc(NC(=O)c3ccc(C)cc3)c(C#N)c2-c2ccc(OC)cc2)cc1	-3.58*	-5.6	1.6	6.6	-1.46
SMILES	Cav3 T inh	PostGolgi yeast	PLAP activator	PostGolgi ctrl	hDAT+cocaine
COc1ccc(Oc2cc(C(F)(F)F)cnc2C(N)=O)cc1	.	12.4	0.9	-5.5	0.0144
CCCCCNCc1cccc(Br)c1	0.264	5.2	1.1	0.3	0.33
O=c1cc(-c2ccccc2)c2ccc(O)c(CN3CCCCC3)c2o1	.	13.6	1	3.7	0.595
Clc1cc(Sc2ccc(Br)cc2)nnc1-c1ccccc1	-5.29*	-8.2	1	65.1*	-0.419
CC(/C=C1\SC(=O)N(CC(=O)Nc2cccc(O)c2)C1=O)=C\c1ccccc1	-1.82	0.4	1.2	30.6*	-0.404
Cc1noc(C)c1CSc1nnc(-c2ccccc2F)n1CCc1ccccc1	-0.0996	11.1	1.2	23.7	0.179
Cc1ccc(S(=O)(=O)Nc2cccc3ncccc23)s1	-1.26	-1.7	1.4	36.1*	0.0042
CCOc1ccc(-n2c(Cc3ccccc3)nnc2SCc2c(C)noc2C)cc1	-4.34*	-6.3	1.4	8.9	0.0504
O=C(OCn1nnc2ccccc2c1=O)c1ccc2ccccc2n1	-0.487	-5.2	1	-2.4	-1.46
CCN(CCNC(=O)CN1CCN(Cc2ccc(Cl)cc2)C1=O)c1ccccc1	-4.01*	-2.5	1.8	15.7	0.923
Cc1ccc(-n2c(CNc3ccc(F)cc3)nnc2SCC(=O)NCc2ccco2)cc1	-5.21*	-10.0	1.6	13.2	1.73
CCc1ccc(C(=O)N2CCC(c3nc4ccccc4s3)CC2)cc1	-2.83	-6.4	1	36.8*	.
COCC(=O)Nc1nc2ccc(C)cc2s1	-0.194	-2.1	1	7.0	1.24
COc1ccc(/C(C)=C2\SC(=S)N(CCC(=O)O)C2=O)cc1	-1.08	-3.4	0.9	12.6	0.151
Brc1ccc(Oc2ncc(CN3CCOCC3)s2)cc1	-0.154	28.2	1.2	7.3	2.42
FC(F)(F)c1nc(-c2cccs2)ncc1-c1nnnn1-c1ccc(Cl)cc1	-4.16	21.2	0.9	53.1*	1.86
Cc1ccc(NC(=O)CCC(=O)O)cc1F	-0.0206	-1.3	1	-1.8	0.766
CCCSC1=C(C#N)C(c2ccccc2C)CC(=O)N1 (stereo not given)	0.448	0.2	1.1	10.8	-0.605
O=C(O)CSc1nc2ccccc2o1	.	4.7	1.1	15.0	-8.58*
Cc1cc(C)n(C(=O)CNC(=O)CCc2ccccc2)n1	-0.84	-0.3	1.1	16.8	-2.44
C=CC[C@]12C[C@@H](OC)C(=O)C=C1O[C@@H](c1ccc(OC)c(OC)c1)[C@H]2C	1.83	.	.	.	-0.303
CN(C)S(=O)(=O)c1ccc(-c2csnn2)s1	0.0033	14.0	0.8	14.8	-0.00807
N#Cc1ccsc1NC(=O)COc1ccc(-c2nnco2)cc1	-0.302	.	1.6	.	-0.939
CCN(CC)S(=O)(=O)c1ccc2oc(C(=O)NCc3ccc(F)cc3)c(C)c2c1	-6.82*	0.5	1.2	22.9	2.67
COc1ccc(-c2cc3ccccc3oc2=O)cc1NC(=O)c1cccnc1	0.948	-1.6	1	2.3	0.0739
CCOC(=O)c1c(C)n(C)c2ccc(OC)c(NS(=O)(=O)c3ccc(Cl)s3)c12	-0.0254	-7.4	1	33.8*	0.962
O=C(O)c1ccc(Cl)c(NC(=O)C2CCCN2S(=O)(=O)c2cccc3nsnc23)c1 (stereo not given)	1.14	11.8	1.1	11.9	0.696
CCOC(=O)c1ccccc1NC(=O)c1nc2nccc(C)n2n1	1.02	3.1	0.9	40.1*	0.358
NC(=O)CC(NC(=O)c1ccccc1)c1ccc(NCCc2ccc(F)cc2)c([N+](=O)[O-])c1 (stereo not given)	0.537	.	.	.	-0.649
Cn1c(=O)n(Cc2ccc(F)cc2)c(=O)c2c1nc1n2CCCN1C1CCCCC1	-4.85*	-4.9	0.9	16.9	0.0495
